Experimental findings from the supplement of paper PMC7366291 are described below.

Common to all, as to settings: 25 µM; exposure: 24-48 hpf
The test system of test [1] is Danio rerio Tg(wt1b:EGFP) embryo, pronephros. As to the kind of experiment: glomerular separation, fold change vs DMSO control; higher = glomeruli further apart (abnormal). The procedure, abridged:
(§1)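 In HEPES-buffered E3 with 0.003% PTU and 0.5% DMSO, dechorionated Tg(wt1b:EGFP) zebrafish embryos were exposed to 25 μM compound from 24 to 48 hpf at 28.5°C. Pronephroi were then imaged dorsally at 470 nm in 10 z-slices, in 96-well plates filled with agarose. On maximum projections, a Fiji macro turned 16 manually placed reference points into distances and angles, and values more than 2 SD from the feature mean were excluded. Features are fold changes relative to the mean of DMSO-treated embryos from the same day.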

Test [2] shares this test system. In words: glomerular width (mean of left and right), fold change vs DMSO control; higher = wider glomerulus. The procedure, abridged:
as §1

Test [3] shares this test system. In words: pronephric angle neck segment to proximal convoluted tubule (mean of left and right), fold change vs DMSO control; higher = larger pronephric angle. A digest of the protocol:
as §1

The test system is the same in test [4]. In words: fraction of imaged embryos annotated as normal kidney; higher = less nephrotoxic; extreme values may be limits of the assay. A digest of the protocol:
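Dechorionated Tg(wt1b:EGFP) zebrafish embryos were incubated with 25 μM compound in 0.5% DMSO, 5 mM HEPES-buffered E3 and 0.003% PTU from 24 to 48 hpf at 28.5°C. Pronephroi were then imaged by widefield fluorescence, and the fraction of embryos per treatment assigned by hand to the normal-kidney category is given.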

Structures can show the parent of a compound that is named as a salt. ± gives the standard deviation or the standard deviation of the averaged measurements.

In test [1], `CC(C)CN(C[C@@H](O)[C@H](Cc1ccccc1)NC(=O)O[C@H]1CO[C@H]2OCC[C@H]21)S(=O)(=O)c1ccc(N)cc1` [Darunavir] came in with a glomerular separation of 1.16 ± 0.42. Besides, the glomerular width in test [2] was determined as 0.976 ± 0.018. Besides, the “pronephric angle neck segment” value in test [3] turned out to be 0.9599 ± 0.0035.

In turn, `CN(Cc1ccc(C(C)(C)C)cc1)Cc1cccc2ccccc12` [Butenafine Hydrochloride] returned a glomerular separation in test [1] of 0.932 ± 0.4. In addition, the glomerular width in test [2] was 0.9818 ± 0.007. Moreover, the “fraction of imaged embryos annotated as normal kidney” value (“fraction of imaged embryos annotated” below) in test [4] was determined as 0.909. Besides, the “pronephric angle neck segment” value in test [3] was 1.05 ± 0.12.

In test [1], `CCOc1ccc2nc(S(N)(=O)=O)sc2c1` [Ethoxzolamide] had a glomerular separation of 2.05 ± 1.5. In test [2], the glomerular width amounted to 1.08 ± 0.0034. The “pronephric angle neck segment” value in test [3] stood at 1.2306 ± 0.00079.

As to `CC[C@@H](CO)NCCN[C@@H](CC)CO` [Ethambutol dihydrochloride], the glomerular separation in test [1] stood at 1.28 ± 0.4. This molecule also displayed a glomerular width in test [2] of 0.965 ± 0.028. Also, in test [4], the “fraction of imaged embryos annotated” value came to 0.75. Besides, the “pronephric angle neck segment” value in test [3] came to 1.02 ± 0.076.

Regarding `CC(=O)OCC1=C(C(=O)O)N2C(=O)[C@@H](NC(=O)Cc3cccs3)[C@H]2SC1` [Cephalothin sodium salt], the glomerular separation in test [1] was determined as 0.848 ± 0.31. In addition, in test [2], the glomerular width is 0.923 ± 0.08. Besides, the “fraction of imaged embryos annotated” value in test [4] is 1. Moreover, in test [3], the “pronephric angle neck segment” value came out at 1.02 ± 0.028.

In turn, `CN(C)c1cc(NC(=O)CNC(C)(C)C)c(O)c2c1C[C@H]1C[C@H]3[C@H](N(C)C)C(O)=C(C(N)=O)C(=O)[C@@]3(O)C(O)=C1C2=O` [Tigecycline] yielded a glomerular separation in test [1] of 0.759 ± 0.22. The glomerular width in test [2] worked out at 1.03 ± 0.045. Moreover, in test [4], the “fraction of imaged embryos annotated” value is 0.833. Also, the “pronephric angle neck segment” value in test [3] worked out at 0.954 ± 0.02.

Regarding `Nc1c2c(nc3ccccc13)CCCC2` [Tacrine hydrochloride], the glomerular separation in test [1] worked out at 1.09 ± 0.33. The same molecule gave a glomerular width in test [2] of 1.01 ± 0.029. Further, the “fraction of imaged embryos annotated” value in test [4] came out at 0.833. For the same molecule, the “pronephric angle neck segment” value in test [3] stood at 1.03 ± 0.042.

`CCOC(=O)N1CCC(=C2c3ccc(Cl)cc3CCc3cccnc32)CC1` [Loratadine] had a glomerular separation in test [1] of 1.4 ± 0.98. In test [2], this molecule returned a glomerular width of 0.989 ± 0.055. The “pronephric angle neck segment” value in test [3] came to 1.1 ± 0.021.

Turning to `CC(C(=O)O)c1cccc(C(=O)c2ccccc2)c1` (stereo not drawn) [Ketoprofen], the glomerular separation in test [1] was found to be 1.58 ± 0.77. Besides, in test [2], the glomerular width worked out at 0.83 ± 0.037. For the same molecule, in test [3], the “pronephric angle neck segment” value came out at 1.1 ± 0.028.

In turn, `CC(=O)[C@H]1CC[C@H]2[C@@H]3CCC4=CC(=O)CC[C@]4(C)[C@H]3CC[C@]12C` [Progesterone] registered a glomerular separation in test [1] of 3.48 ± 3.4. Further, the glomerular width in test [2] turned out to be 0.873 ± 0.086. In addition, in test [4], the “fraction of imaged embryos annotated” value was found to be 0.364. Further, the “pronephric angle neck segment” value in test [3] amounted to 1.2 ± 0.12.

In the case of `CCOC(=O)c1ccc(OC(=O)CCCCCNC(=N)N)cc1` [Gabexate mesilate], the glomerular separation in test [1] is 0.986 ± 0.37. The glomerular width in test [2] turned out to be 0.986 ± 0.011. In addition, the “fraction of imaged embryos annotated” value in test [4] came to 0.8. Further, the “pronephric angle neck segment” value in test [3] came to 0.961 ± 0.013.

In the case of `CC(C)C[C@H](NC(=O)[C@@H](O)[C@H](N)Cc1ccccc1)C(=O)O` [Ubenimex], in test [1], the glomerular separation turned out to be 1.12 ± 0.52. For the same molecule, the glomerular width in test [2] came to 1.01 ± 0.048. Moreover, the “fraction of imaged embryos annotated” value in test [4] worked out at 0.833. Besides, the “pronephric angle neck segment” value in test [3] was 1.01 ± 0.028.

For the molecule `COCCCOc1ccnc(C[S+]([O-])c2nc3ccccc3[nH]2)c1C` (stereo not drawn) [Rabeprazole Sodium salt], the glomerular separation in test [1] was determined as 0.694 ± 0.27. In test [2], the glomerular width was determined as 1.01 ± 0.019. Moreover, the “fraction of imaged embryos annotated” value in test [4] is 0.75. The “pronephric angle neck segment” value in test [3] was 1.11 ± 0.019.

On to `CC(N/C(=N\C#N)Nc1ccncc1)C(C)(C)C` (stereo not drawn) [Pinacidil], for which the glomerular separation in test [1] worked out at 0.881 ± 0.21. Further, in test [2], the glomerular width is 1.05 ± 0.1. For the same molecule, the “fraction of imaged embryos annotated” value in test [4] stood at 0.727. For the same molecule, the “pronephric angle neck segment” value in test [3] was 1.01 ± 0.036.

In turn, `CC(=O)OCC(=O)[C@@]1(O)[C@H](C)C[C@H]2[C@@H]3CCC4=CC(=O)C=C[C@]4(C)[C@@]3(F)[C@@H](O)C[C@@]21C` [Dexamethasone acetate] displayed a glomerular separation in test [1] of 1 ± 0.25. Also, the glomerular width in test [2] amounted to 1.252 ± 0.0072. Moreover, in test [4], the “fraction of imaged embryos annotated” value came out at 1. The “pronephric angle neck segment” value in test [3] is 1.02 ± 0.034.

The molecule `CN(C)CCCN1c2ccccc2Sc2ccc(C(F)(F)F)cc21` [Triflupromazine hydrochloride] registered a glomerular separation in test [1] of 0.863 ± 0.37. Further, in test [2], the glomerular width came to 1.033 ± 0.0067. For the same molecule, the “pronephric angle neck segment” value in test [3] amounted to 0.954 ± 0.014.

In test [1], `CCOC(=O)C1=C(COCCN)NC(C)=C(C(=O)OC)C1c1ccccc1Cl` (stereo not drawn) [Amlodipine] came in with a glomerular separation of 0.923 ± 0.2. For the same molecule, in test [2], the glomerular width is 1.03 ± 0.085. Besides, the “fraction of imaged embryos annotated” value in test [4] stood at 1. Moreover, in test [3], the “pronephric angle neck segment” value is 0.983 ± 0.029.

With `CC1=Nc2ccc(Cl)cc2S(=O)(=O)N1` [Diazoxide], the glomerular separation in test [1] amounted to 0.743 ± 0.26. The molecule further displayed a glomerular width in test [2] of 1.03 ± 0.029. For the same molecule, the “fraction of imaged embryos annotated” value in test [4] was 0.833. Further, in test [3], the “pronephric angle neck segment” value amounted to 0.942 ± 0.035.

`CCc1cccc2c3c([nH]c12)C(CC)(CC(=O)O)OCC3` (stereo not drawn) [Etodolac]: the glomerular separation in test [1] was determined as 1.66 ± 0.82. Moreover, the glomerular width in test [2] came out at 0.954 ± 0.025. In test [4], the “fraction of imaged embryos annotated” value worked out at 0.636. The “pronephric angle neck segment” value in test [3] was 1.13 ± 0.055.

As to `Cc1ccnc2c1NC(=O)c1cccnc1N2C1CC1` [Nevirapine], the glomerular separation in test [1] is 1.13 ± 0.48. The same molecule had a glomerular width in test [2] of 1.02 ± 0.016. Besides, the “fraction of imaged embryos annotated” value in test [4] came to 0.917. The “pronephric angle neck segment” value in test [3] amounted to 1.03 ± 0.048.

For the molecule `CN(C)c1nc(N(C)C)nc(N(C)C)n1` [Altretamine], in test [1], the glomerular separation turned out to be 0.998 ± 0.46. In test [2], this molecule returned a glomerular width of 0.923 ± 0.011. For the same molecule, the “fraction of imaged embryos annotated” value in test [4] was determined as 0.917. For the same molecule, the “pronephric angle neck segment” value in test [3] worked out at 1.06 ± 0.062.

As for `CNCCc1ccccn1` [Betahistine mesylate], in test [1], the glomerular separation turned out to be 0.815 ± 0.39. Besides, in test [2], the glomerular width is 1.06 ± 0.034. Moreover, in test [4], the “fraction of imaged embryos annotated” value stood at 0.833. In addition, the “pronephric angle neck segment” value in test [3] was determined as 0.9697 ± 0.0079.

`COc1ccc(CCN(C)CCCC(C#N)(c2ccc(OC)c(OC)c2)C(C)C)cc1OC` (stereo not drawn) [Verapamil hydrochloride] yielded a glomerular separation in test [1] of 1.1 ± 0.41. Moreover, the glomerular width in test [2] was found to be 0.995 ± 0.019. In test [3], the “pronephric angle neck segment” value is 1.075 ± 0.0043.

For the molecule `Cc1ccc(/C(=C\CN2CCCC2)c2ccccn2)cc1` [Triprolidine hydrochloride], the glomerular separation in test [1] is 0.823 ± 0.16. In test [2], this molecule gave a glomerular width of 1.035 ± 0.0046. In addition, the “fraction of imaged embryos annotated” value in test [4] was 0.917. Further, in test [3], the “pronephric angle neck segment” value was 1.04 ± 0.045.

In test [1], `CC(Oc1c(Cl)cccc1Cl)C1=NCCN1` (stereo not drawn) [Lofexidine] displayed a glomerular separation of 1.06 ± 0.22. Also, in test [2], the glomerular width was 0.9921 ± 0.0057. Moreover, in test [4], the “fraction of imaged embryos annotated” value is 0.833. Moreover, in test [3], the “pronephric angle neck segment” value is 0.96 ± 0.028.

Molecule `CCCC(=O)Nc1ccc(OCC(O)CNC(C)C)c(C(C)=O)c1` (stereo not drawn) [Acebutolol hydrochloride] registered a glomerular separation in test [1] of 1.43 ± 0.56. In addition, in test [2], the glomerular width was 1.06 ± 0.075. The “fraction of imaged embryos annotated” value in test [4] stood at 0.75. Further, the “pronephric angle neck segment” value in test [3] worked out at 0.9596 ± 0.0066.

As for `NC1CCN(c2c(F)cc3c(=O)c(C(=O)O)cn(C4CC4)c3c2Cl)C1` (stereo not drawn) [Clinafloxacin], in test [1], the glomerular separation was 1.2 ± 0.45. Further, in test [2], the glomerular width is 1.03 ± 0.087. Moreover, the “fraction of imaged embryos annotated” value in test [4] was found to be 1. In addition, the “pronephric angle neck segment” value in test [3] is 0.962 ± 0.038.

In test [1], `CC(C)c1ccc2oc3nc(N)c(C(=O)O)cc3c(=O)c2c1` [Amlexanox] returned a glomerular separation of 1.84 ± 0.69. Further, the glomerular width in test [2] stood at 1.04 ± 0.036. Also, the “pronephric angle neck segment” value in test [3] is 0.955 ± 0.017.

For the molecule `N[C@@H](Cc1cc(I)c(Oc2ccc(O)c(I)c2)c(I)c1)C(=O)O` [Liothyronine], in test [1], the glomerular separation stood at 0.912 ± 0.45. The molecule also yielded a glomerular width in test [2] of 0.9338 ± 0.0093. The “pronephric angle neck segment” value in test [3] stood at 1.01 ± 0.018.
